Compound activity as filed in PubChem.
mHTT-CaM PPI inh: mHTT-calmodulin interaction abrogation; AID 1671202; AlphaScreen His-mHTT/GST-CaM binding, luminescence; inhibition, % at 15 µM; 190,000 compounds, 3.6% hits;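 note: 0% = both proteins with DMSO and 100% = one protein alone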
Pf apPOL block: Pf-apPOL DNA polymerase inhibition | Recombinant Pf-apPOL, molecular beacon fluorescence, 1.5 h | inhibition, % at 10 µM | 210,000 compounds, 0.25% hits
* marks the source's active call; other numbers are inactive results; · = not tested or not shown; ! = a repeat was not active. Shown is part of a subset that was picked to be rich in hits. Cut-off read from the data, not from the text of the source: active = inhibition above about 50%; inactive = the rest.

SMILES	mHTT-CaM PPI inh	Pf apPOL block
CCc1ccc(C2=C(C)C(N3CCCN(C(=O)C4CC4)CC3)=NS2(=O)=O)cc1	17	-5
CC(=O)NC1=NC(=O)/C(=C\c2ccc(-c3ccc(Cl)cc3Cl)o2)S1	-14	-4
Cc1ccc(C2CC(c3ccco3)=Nc3ccccc3S2)cc1 (centres undefined)	64*	0
Cc1cc2c(C(C)C)c(O)c(O)c(C=NCSN)c2c(O)c1-c1c(C)cc2c(C(C)C)c(O)c(O)c(C=NCSN)c2c1O	100*	·
Cn1c2c(c(=O)n(C)c1=O)C(c1ccc(Cl)cc1)C1=C(N2)c2ccccc2C1=O (centres undefined)	0	-8
Cc1ccc([N+](=O)[O-])cc1N=Cc1ccc2c(c1)OCO2	2	1
O=c1c2c(ncn2Cc2ccc(F)cc2)n(-c2ccccc2)c(=O)n1CC1CC1	14	0
O=C(NCc1ccncc1)C1CCCN(c2nnc3ccc(C(F)(F)F)cn23)C1 (centres undefined)	0	0
N#CC1=C(N)n2c(s/c(=C\c3ccc([N+](=O)[O-])cc3)c2=O)=C(C#N)C1c1ccc([N+](=O)[O-])cc1 (centres undefined)	14	-6
O=C(/C=C/c1ccccc1)NC(Nc1ccccc1)C(Cl)(Cl)Cl (centres undefined)	96*	-8
O=C(c1cnccn1)N1CCc2[nH]nc(-c3ccc(F)cc3)c2C1	-6	-5
CCOc1ccc2ccccc2c1C(=O)NCCN1CCN(S(C)(=O)=O)CC1	-10	0
Cc1cc2c(cc1C)NC1(CCOCC1)C(=NCc1ccc(F)cc1)N2	35	-5
Cc1[nH]n(-c2ccccc2)c(=O)c1C(c1ccco1)c1c(C)[nH]n(-c2ccccc2)c1=O	54*	-7
Cc1cccc(NC(=O)Cc2nc(-c3ccccn3)n[nH]2)c1C	99*	-8
COc1cc(O)c(C(CCN2CCOCC2)c2ccc3c(c2)OCO3)c(OC)c1 (centres undefined)	24	-7
O=C1C=CC(=NS(=O)(=O)c2ccc(Cl)cc2)C=C1	48	-6
Cc1nc2c(NC(=O)c3ccccn3)cccn2n1	50*	-14
O=C(NCCc1ccccc1)c1sc2cc([N+](=O)[O-])ccc2c1Cl	14	2
CSc1ccccc1C(=O)N(Cc1cccs1)Cc1cccn1C	2	-2
O=C1[C@H](Cc2ccccc2)NCCCC[C@@H](c2ccc(Cl)cc2)N1Cc1ccc(Cl)cc1	100*	-6
COc1cc(C(=O)Nc2nc(-c3ccc(Cl)cc3)cs2)cc(OC)c1OC	4	-1
O=[N+]([O-])c1c(N2CCOCC2)c([N+](=O)[O-])c(N2CCOCC2)c([N+](=O)[O-])c1N1CCOCC1	1	-6
Cc1ccnc(NC(=O)c2ccc(C(=O)Nc3cc(C)ccn3)cc2)c1	7	4
COc1ccc(OC)c(Nc2ncc3c(n2)CCN(Cc2ccccc2OC)C3)c1	59*	-2
SMILES	mHTT-CaM PPI inh	Pf apPOL block
N#CC1=C(N)Oc2n[nH]c(-c3ccc(Cl)c(Cl)c3)c2C1c1ccc(O)cc1 (centres undefined)	100*	-4
CCOc1ccc(/C=C2\C(=O)Nc3ccc(Cl)cc32)cc1	25	-4
COCCn1cc2c3c(cccc31)CN(C(=O)c1cc(F)ccc1F)CC2	26	-3
c1ccc(N=C2C(Nc3ccccc3)=Nc3ccccc32)cc1	63*	0
COc1ccc(/C=C2/SC(N3CCCCC3)=NC2=O)c(OC)c1	16	0
COCCn1cc2c3c(cccc31)CN(C(=O)c1ccccn1)CC2	24	-6
CCS(=O)(=O)N1CCc2c(c(COCc3ccccc3)nn2C)C1	12	2
COc1cccc(C2CC(c3ccc(Cl)cc3)=NC3(CCN(C(C)=O)CC3)N2)c1O (centres undefined)	58*	-2
O=C(Nc1c2c(nn1-c1ccc([N+](=O)[O-])cc1)CSC2)c1cccc(C(F)(F)F)c1	57*	6
NC1=C(Nc2ccccc2)C(=O)c2ccccc2C1=O	93*	-6
Oc1cccc(Nc2nc(-c3ccccn3)cs2)c1	99*	-4
CCOc1ccc(C(=O)N2CCC(c3noc(-c4ccccc4C)n3)CC2)cc1OCC	11	-4
CCSc1nnc(-c2nn(C)c3c2CN(C(=O)c2ccnn2C)CC3)n1C	-4	-8
COc1cccc(-n2c(=O)c3sccc3n(CC(N)=O)c2=O)c1	-3	4
CC1(C)CC(=O)C2=C(C1)Nc1nc(-c3cccc(Cl)c3)nn1C2c1ccc2c(c1)OCO2 (centres undefined)	61*	-2
O=C(NCc1ccccn1)C1Cc2ccccc2N2CCN(c3ccccc3)CC12 (centres undefined)	38	-12
O=C(NCc1ccccc1Cl)c1ccc2c(c1)NC(=O)C(N1CCCC1)S2 (centres undefined)	6	-16
Cc1c(C)n(CC(O)CNC(C)c2ccccc2)c2ccccc12 (centres undefined)	31	-4
Cc1cc(C)c2c(=O)[nH]c(SCC(=O)c3ccc(O)c(O)c3)nc2n1	6	-4
O=C(CSc1nc(=O)n(Cc2ccncc2)c2c1CCCC2)NCC1CCCO1 (centres undefined)	-3	7
O=C1c2[nH]nc(-c3ccccc3)c2C(c2ccccc2)N1c1ccccc1 (centres undefined)	37	-9
Cc1ccc(C2CC(c3cccs3)=NN2C(=O)CN(C)C(=O)C(C)C)cc1 (centres undefined)	26	0
COc1ccccc1NC(=O)c1ccc2c(c1)C(=O)c1ccccc1-2	0	-2
Cc1ccc(CN2C(=O)C(=O)c3cc(S(=O)(=O)N4CCOCC4)ccc32)cc1	89*	37
CCOc1ccc(CNC(=O)c2cc(NC(C)=O)cc3nc(C)ccc23)cc1	18	7
SMILES	mHTT-CaM PPI inh	Pf apPOL block
Cc1ccccc1CNC(=O)c1ccc(-c2ccc(F)cc2)nc1	-4	1
CC(NC(=O)CNc1c2ccccc2nc2ccccc12)C(=O)O (centres undefined)	3	-9
C(=Nc1c(-c2ccccc2)nc2n1CCS2)c1ccccc1	59*	-21
COC(=O)c1ccc(NC(=O)c2ccc(-n3ccnc3C)nn2)cc1	-12	6
CCOC(=O)c1nc(-c2ccccc2)sc1C(=O)C=CN(C)C	·	-9
Cn1cc(CCN2CCN(S(=O)(=O)c3cccc(F)c3)CC2)c2cccnc21	31	-4
CC1CCCN(c2cc(SCC(=O)Nc3ccc(Cl)cc3C(F)(F)F)ncn2)C1 (centres undefined)	-7	-7
O=C1OC(c2ccc(F)cc2)=N/C1=C\c1ccccc1	11	-1
CCc1cccc(NC(=O)C2CCN(c3cc(=O)n(C)c(=O)n3C)CC2)c1	66*	-2
O=[N+]([O-])c1cccc(/C=C/c2nc(C=Nc3ccccc3)c(O)o2)c1	-2	1
CCNc1ccc(S(=O)(=O)C(F)(F)F)c([N+](=O)[O-])c1	17	0
O=C(CN1C(=O)C(c2ccccc2)=NC12CCCCCC2)Nc1cccc(F)c1	52*	-9
Cc1cc(=O)[nH]c(SCC(=O)Nc2cc(C(F)(F)F)ccc2Cl)n1	-4	-1
O=C(NCc1ccccc1)N1CCCC2(C1)Nc1ccccc1NC2=NC1CCCC1 (centres undefined)	100*	-6
CC(C)CC(NC(=O)c1ccco1)C(=O)O (centres undefined)	-2	61*
